Molecules are shown by their SMILES. Results filed as inconclusive are left out. Active and inactive are the calls of the source. Rule for the calls: active = hit-call score of the fitted dose curve at least 0.9, where 1 is the maximum; inconclusive = response in the unintended direction; inactive = score below 0.9.

Drawing on PubChem BioAssay (EPA / NIEHS), this text covers outcome for 40 compounds.

The experiment deals with Androgen receptor (Homo sapiens) (UniProt P10275). The experiment in a line: ATG_AR_TRANS: Attagene TRANS-FACTORIAL HepG2 Assay for human Androgen Receptor (AR) (AID 2282973). The conditions noted are these: HepG2 Attagene TRANS-FACTORIAL AR reporter transcription. Summed up: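 Steps: transfect HepG2 with multiple GAL4-UAS reporter transcription units (TRANS format, exogenous NR-Gal4 protein); dose 24 h; isolate RNA, reverse-transcribe, PCR-amplify, FAM-label, HpaI-digest; resolve by capillary electrophoresis. Positive direction vs DMSO.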
Chain of Androgen receptor (Homo sapiens) (P10275 whole entry, looked up, the tested form may be a part): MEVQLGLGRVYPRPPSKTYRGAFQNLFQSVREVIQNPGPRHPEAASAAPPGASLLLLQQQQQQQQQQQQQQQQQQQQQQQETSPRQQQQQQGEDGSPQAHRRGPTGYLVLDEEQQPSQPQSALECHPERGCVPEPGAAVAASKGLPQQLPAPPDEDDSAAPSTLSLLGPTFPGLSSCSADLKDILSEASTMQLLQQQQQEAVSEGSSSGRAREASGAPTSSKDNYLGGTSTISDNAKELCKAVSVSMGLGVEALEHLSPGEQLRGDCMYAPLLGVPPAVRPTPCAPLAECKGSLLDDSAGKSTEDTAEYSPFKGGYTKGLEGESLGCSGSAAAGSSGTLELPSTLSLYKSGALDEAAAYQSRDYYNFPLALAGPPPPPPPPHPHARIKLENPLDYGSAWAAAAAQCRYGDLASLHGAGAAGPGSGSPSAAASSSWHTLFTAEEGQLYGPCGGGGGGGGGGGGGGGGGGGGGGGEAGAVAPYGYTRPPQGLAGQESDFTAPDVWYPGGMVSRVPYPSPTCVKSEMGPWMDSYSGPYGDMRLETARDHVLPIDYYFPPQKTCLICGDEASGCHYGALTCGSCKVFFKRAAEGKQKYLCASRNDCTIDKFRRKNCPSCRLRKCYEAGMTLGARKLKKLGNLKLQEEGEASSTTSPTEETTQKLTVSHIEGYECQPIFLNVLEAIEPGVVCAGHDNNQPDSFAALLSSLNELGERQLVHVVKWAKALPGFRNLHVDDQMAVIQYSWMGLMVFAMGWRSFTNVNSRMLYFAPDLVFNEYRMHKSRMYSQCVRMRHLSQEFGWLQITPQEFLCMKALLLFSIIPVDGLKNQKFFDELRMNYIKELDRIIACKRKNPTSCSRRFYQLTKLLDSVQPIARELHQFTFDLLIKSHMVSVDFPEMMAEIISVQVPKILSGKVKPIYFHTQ
For `CCCC1CCOC(C)S1` (stereo not given), the compound was classed as inactive.
Next, `Clc1cccc(Cl)n1`: “inactive”.
Take `COC(C)(C)CC(C)=O`: the result was inactive.
Next, `O=C(c1ccccc1)c1ccc(Cl)cc1`: “inactive”; `CN(Cc1cnc2nc(N)nc(N)c2n1)c1ccc(C(=O)N[C@@H](CCC(=O)O)C(=O)O)cc1`: “inactive”; `CC1CNCC(C)O1` (stereo not given): “inactive”.
For the compound `Cc1c(C(=O)c2c[nH]n(C)c2=O)ccc(S(C)(=O)=O)c1C1=NOCC1`, the call was inactive.
Next, `C=CC(=O)OCCCCCCOC(=O)C=C`: “inactive”.
`N[C@H]1C(O)O[C@H](CO)[C@H](O)[C@@H]1O` (stereo not given in full): the result was inactive.
Regarding `CC(=O)CC(C)C`, the call was inactive.
On to `C=CC(=C)CCCC(C)(C)OC(C)=O`, for which the compound was called inactive.
Turning to `CCOC(=O)OC(=O)OCC`, the call was inactive.
Next, `CCc1ccc(C(c2ccc(CC)cc2)C(Cl)Cl)cc1`: “inactive”; `O=C(Nc1ccccc1)c1cc([N+](=O)[O-])ccc1Cl`: “inactive”; `C=CC(C)(C)O`: “inactive”.
For `CN(C)c1ccc(C(c2ccccc2)c2ccc(N(C)C)cc2)cc1`, the compound was called inactive.
As for `CCCCCCS`, the result was inactive.
As to `OCc1ccccc1`, the compound was classed as inactive.
Turning to `CC(C)c1ccc2cc(C(C)C)ccc2c1`, the compound was classed as inactive.
Next, `OCCNCc1ccccc1`: “inactive”; `O=Nc1ccc(Nc2ccccc2)cc1`: “inactive”; `CCOC(OCC)C(=O)c1ccccc1`: “inactive”.
`FC(F)(F)C1(F)C(F)(F)C(F)(F)C(F)(F)C1(F)F`: the compound was called inactive.
Next, `C=C(C)[C@@H]1CC=C(C)C(=O)C1`: “inactive”; `CC1CCC(C(C)(C)O)CC1` (stereo not given): “inactive”.
Turning to `COc1ccc(CCO)cc1`, the compound was classed as inactive.
Next, `CC(=O)c1ccc(S(=O)(=O)NC(=O)NC2CCCCC2)cc1`: “inactive”; `Nc1ccnc(=O)[nH]1`: “inactive”; `c1ccc(-c2ccccc2-c2ccccc2)cc1`: “inactive”.
As for `CC(c1cc2ccccc2s1)N(O)C(N)=O` (stereo not given), the call was inactive.
As to `C#CC(C)N(C)C(=O)Nc1ccc(Cl)cc1` (stereo not given), the result was inactive.
With `CCC(CC)CO`, the compound was called inactive.
Turning to `CC1=CC2C3C=CC(C3)C2C1C` (stereo not given), the call was inactive.
With `CCOC(=O)[C@@H](C)Oc1ccc(Oc2nc3ccc(Cl)cc3o2)cc1`, the compound was classed as inactive.
On to `ON(Cc1ccccc1)Cc1ccccc1`, for which the outcome was inactive.
For `NNC(=O)OCc1ccccc1`, the outcome was inactive.
Take `Cc1ccc(-c2cc(C(F)(F)F)nn2-c2ccc(S(N)(=O)=O)cc2)cc1`: the result was inactive.
For `CC=CC(=O)OCC(C)C`, the call was inactive.
With `CCCCCCCCCCCCCCCCCC[N+](C)(C)Cc1ccccc1`, the compound was called inactive.
For the compound `CC(CC(C)(C)C)CC(C)(C)CC(C)(C)C` (stereo not given), the compound was classed as inactive.
